# Paper PMC7862700, “An all-to-all approach to the identification of sequence-specific readers for epigenetic DNA modifications on cytosine”
# Key:
# Experiment in all cases: DAPPL (digital affinity profiling via proximity ligation, sequencing); 10 mM Tris-HCl pH 7.5, 50 mM NaCl, 1 mM DTT, 4% glycerol, room temperature, 30 min; GST-TFs on glutathione beads, 16-mer random dsDNA library, 0.1% formaldehyde crosslink after washing; high values mean tight binding
# FLI1 = biological target: T1, FLI1 (Homo sapiens, UniProt Q01543 1-452); conditions: protein: recombinant; tags: N-terminal GST; dsDNA, one strand shown
# T1 sequence: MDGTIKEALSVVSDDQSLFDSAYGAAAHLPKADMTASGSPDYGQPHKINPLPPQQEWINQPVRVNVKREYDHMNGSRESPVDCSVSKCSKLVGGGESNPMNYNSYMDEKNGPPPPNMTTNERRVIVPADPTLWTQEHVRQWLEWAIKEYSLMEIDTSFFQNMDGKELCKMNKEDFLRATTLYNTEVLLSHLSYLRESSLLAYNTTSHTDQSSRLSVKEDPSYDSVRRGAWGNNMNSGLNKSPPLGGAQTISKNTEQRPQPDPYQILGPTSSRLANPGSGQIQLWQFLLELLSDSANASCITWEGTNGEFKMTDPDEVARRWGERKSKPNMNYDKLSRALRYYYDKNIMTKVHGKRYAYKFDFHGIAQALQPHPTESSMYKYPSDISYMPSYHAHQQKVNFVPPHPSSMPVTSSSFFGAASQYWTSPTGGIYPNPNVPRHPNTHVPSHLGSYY
# In short: (§1)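 Pools were built from human transcription factors expressed in yeast as GST fusions, captured on glutathione beads and DNA-barcoded, along with a tag-only sample. Incubation with 200 nmole of a 16-mer random double-stranded DNA library lasted 30 min at room temperature in Tris/NaCl/DTT/glycerol buffer, and was followed by washing, 0.1% formaldehyde crosslinking, proximity ligation, PCR amplification and Illumina NextSeq500 sequencing. Binding signal is the quotient of each hexamer's read frequency for a factor and its frequency for the tag-only sample.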
# ELK1 = biological target: T2, ELK1 (Homo sapiens, UniProt P19419 1-428); conditions: protein: recombinant; tags: N-terminal GST; dsDNA, one strand shown
# T2 sequence: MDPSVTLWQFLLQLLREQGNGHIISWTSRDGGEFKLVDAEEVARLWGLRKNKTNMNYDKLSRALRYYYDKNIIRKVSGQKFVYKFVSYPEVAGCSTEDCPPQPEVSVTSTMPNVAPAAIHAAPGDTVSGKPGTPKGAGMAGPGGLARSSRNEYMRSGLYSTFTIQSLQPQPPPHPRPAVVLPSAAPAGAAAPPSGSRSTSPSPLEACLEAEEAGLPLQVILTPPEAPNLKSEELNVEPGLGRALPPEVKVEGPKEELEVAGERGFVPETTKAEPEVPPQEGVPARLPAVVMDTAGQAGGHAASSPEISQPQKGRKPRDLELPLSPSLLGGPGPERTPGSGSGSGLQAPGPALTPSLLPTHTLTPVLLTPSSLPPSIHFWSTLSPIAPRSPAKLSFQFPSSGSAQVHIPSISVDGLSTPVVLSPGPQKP
# In short: as §1
# GABPA = biological target: T3, GABPA (Homo sapiens, UniProt Q06546 1-454); conditions: protein: recombinant; tags: N-terminal GST; dsDNA, one strand shown
# T3 sequence: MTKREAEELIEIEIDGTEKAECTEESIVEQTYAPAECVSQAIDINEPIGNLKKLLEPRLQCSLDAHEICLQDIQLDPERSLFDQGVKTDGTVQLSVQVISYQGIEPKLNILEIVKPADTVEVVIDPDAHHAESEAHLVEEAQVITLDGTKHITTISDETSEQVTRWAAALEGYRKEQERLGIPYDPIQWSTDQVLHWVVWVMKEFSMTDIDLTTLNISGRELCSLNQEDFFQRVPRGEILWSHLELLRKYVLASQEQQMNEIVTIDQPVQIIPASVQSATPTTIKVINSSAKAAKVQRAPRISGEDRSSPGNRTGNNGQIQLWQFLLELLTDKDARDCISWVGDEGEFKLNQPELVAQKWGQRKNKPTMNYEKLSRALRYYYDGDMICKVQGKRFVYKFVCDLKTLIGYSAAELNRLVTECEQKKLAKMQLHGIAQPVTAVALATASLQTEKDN
# In short: as §1
# ERG = biological target: T4, ERG (Homo sapiens, UniProt P11308 1-479); conditions: protein: recombinant; tags: N-terminal GST; dsDNA, one strand shown
# T4 sequence: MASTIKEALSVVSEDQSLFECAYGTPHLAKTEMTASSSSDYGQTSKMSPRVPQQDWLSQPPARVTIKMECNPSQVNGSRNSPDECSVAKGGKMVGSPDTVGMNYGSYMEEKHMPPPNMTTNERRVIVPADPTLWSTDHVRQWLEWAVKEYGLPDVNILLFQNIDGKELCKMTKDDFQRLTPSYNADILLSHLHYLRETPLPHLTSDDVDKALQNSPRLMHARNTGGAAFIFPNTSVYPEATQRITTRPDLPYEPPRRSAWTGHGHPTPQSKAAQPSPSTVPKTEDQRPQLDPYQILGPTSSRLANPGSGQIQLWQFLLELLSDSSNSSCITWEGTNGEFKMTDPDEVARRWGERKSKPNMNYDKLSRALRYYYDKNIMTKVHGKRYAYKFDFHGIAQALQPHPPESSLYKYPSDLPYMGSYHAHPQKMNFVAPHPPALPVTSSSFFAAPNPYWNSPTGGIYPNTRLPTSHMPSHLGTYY
# In short: as §1
# ELF1 = ELF1 (Homo sapiens, UniProt P32519 1-619); conditions: protein: recombinant; tags: N-terminal GST; dsDNA, one strand shown
# In short: as §1
# EHF = biological target: T5, EHF (Homo sapiens, UniProt Q9NZC4 1-300); conditions: protein: recombinant; tags: N-terminal GST; dsDNA, one strand shown
# T5 sequence: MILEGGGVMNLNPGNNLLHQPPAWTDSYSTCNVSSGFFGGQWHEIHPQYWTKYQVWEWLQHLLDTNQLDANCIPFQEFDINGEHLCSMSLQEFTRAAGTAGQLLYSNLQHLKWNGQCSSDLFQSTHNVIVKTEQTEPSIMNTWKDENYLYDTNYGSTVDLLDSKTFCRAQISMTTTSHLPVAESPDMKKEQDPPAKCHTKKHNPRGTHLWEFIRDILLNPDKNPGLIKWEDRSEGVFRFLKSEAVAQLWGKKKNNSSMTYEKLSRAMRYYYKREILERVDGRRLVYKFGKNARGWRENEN
# In short: as §1
# SPI1 = SPI1 (Homo sapiens, UniProt P17947 1-270); conditions: protein: recombinant; tags: N-terminal GST; dsDNA, one strand shown
# In short: as §1
# SPIB = SPIB (Homo sapiens, UniProt Q01892 1-262); conditions: protein: recombinant; tags: N-terminal GST; dsDNA, one strand shown
# In short: as §1
# ELK3 = biological target: T6, ELK3 (Homo sapiens, UniProt P41970 1-407); conditions: protein: recombinant; tags: N-terminal GST; dsDNA, one strand shown
# T6 sequence: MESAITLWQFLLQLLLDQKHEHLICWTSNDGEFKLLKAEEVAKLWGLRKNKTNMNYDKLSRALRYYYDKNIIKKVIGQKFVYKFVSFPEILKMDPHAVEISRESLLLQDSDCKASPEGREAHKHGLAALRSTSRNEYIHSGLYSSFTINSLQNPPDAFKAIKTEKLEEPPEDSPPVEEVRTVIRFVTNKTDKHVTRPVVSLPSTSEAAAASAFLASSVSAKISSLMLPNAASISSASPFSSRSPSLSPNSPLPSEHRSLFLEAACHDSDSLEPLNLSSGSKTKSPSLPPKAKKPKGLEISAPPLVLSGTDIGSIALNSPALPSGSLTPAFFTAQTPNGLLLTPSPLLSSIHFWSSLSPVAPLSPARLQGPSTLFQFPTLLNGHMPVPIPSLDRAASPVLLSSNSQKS
# In short: as §1
# FEV = biological target: T7, FEV (Homo sapiens, UniProt Q99581 1-238); conditions: protein: recombinant; tags: N-terminal GST; dsDNA, one strand shown
# T7 sequence: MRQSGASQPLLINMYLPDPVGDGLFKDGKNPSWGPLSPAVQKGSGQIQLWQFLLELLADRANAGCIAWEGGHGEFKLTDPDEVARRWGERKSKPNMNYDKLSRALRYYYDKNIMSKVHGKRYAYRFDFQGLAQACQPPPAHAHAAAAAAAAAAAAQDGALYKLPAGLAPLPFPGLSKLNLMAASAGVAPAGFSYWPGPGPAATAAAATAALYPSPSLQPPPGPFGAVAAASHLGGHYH
# In short: as §1
# ETV5 = ETV5 (Homo sapiens, UniProt P41161 1-510); conditions: protein: recombinant; tags: N-terminal GST; dsDNA, one strand shown
# In short: as §1
# HSF1 = HSF1 (Homo sapiens, UniProt Q00613 1-529); conditions: protein: recombinant; tags: N-terminal GST; chain copies: 3; dsDNA, one strand shown
# In short: as §1
# SPIC = biological target: T8, SPIC (Homo sapiens, UniProt Q8N5J4 1-248); conditions: protein: recombinant; tags: N-terminal GST; dsDNA, one strand shown
# T8 sequence: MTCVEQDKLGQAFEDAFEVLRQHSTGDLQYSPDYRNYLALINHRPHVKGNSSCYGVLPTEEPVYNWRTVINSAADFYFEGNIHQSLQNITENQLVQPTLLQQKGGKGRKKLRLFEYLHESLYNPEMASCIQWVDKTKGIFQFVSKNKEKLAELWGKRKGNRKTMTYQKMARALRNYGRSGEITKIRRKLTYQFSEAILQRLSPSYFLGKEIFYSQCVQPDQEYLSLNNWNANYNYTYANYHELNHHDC
# In short: as §1
# ELF4 = ELF4 (Homo sapiens, UniProt Q99607 1-663); conditions: protein: recombinant; tags: N-terminal GST; dsDNA, one strand shown
# In short: as §1
# ELK4 = biological target: T9, ELK4 (Homo sapiens, UniProt P28324-2 1-405); conditions: protein: recombinant; tags: N-terminal GST; dsDNA, one strand shown
# T9 sequence: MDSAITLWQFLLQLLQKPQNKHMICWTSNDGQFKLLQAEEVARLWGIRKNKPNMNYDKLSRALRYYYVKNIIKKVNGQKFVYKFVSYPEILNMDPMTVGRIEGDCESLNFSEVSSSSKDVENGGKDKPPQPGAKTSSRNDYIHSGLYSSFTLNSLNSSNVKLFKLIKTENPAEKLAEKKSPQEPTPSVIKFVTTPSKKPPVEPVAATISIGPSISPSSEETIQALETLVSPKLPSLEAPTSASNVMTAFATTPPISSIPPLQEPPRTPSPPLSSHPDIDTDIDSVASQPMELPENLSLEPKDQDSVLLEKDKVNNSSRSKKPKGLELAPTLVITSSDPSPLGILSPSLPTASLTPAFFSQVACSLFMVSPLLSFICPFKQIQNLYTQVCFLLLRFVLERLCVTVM
# In short: as §1
# ETV2 = biological target: T10, ETV2 (Homo sapiens, UniProt O00321 1-342); conditions: protein: recombinant; tags: N-terminal GST; dsDNA, one strand shown
# T10 sequence: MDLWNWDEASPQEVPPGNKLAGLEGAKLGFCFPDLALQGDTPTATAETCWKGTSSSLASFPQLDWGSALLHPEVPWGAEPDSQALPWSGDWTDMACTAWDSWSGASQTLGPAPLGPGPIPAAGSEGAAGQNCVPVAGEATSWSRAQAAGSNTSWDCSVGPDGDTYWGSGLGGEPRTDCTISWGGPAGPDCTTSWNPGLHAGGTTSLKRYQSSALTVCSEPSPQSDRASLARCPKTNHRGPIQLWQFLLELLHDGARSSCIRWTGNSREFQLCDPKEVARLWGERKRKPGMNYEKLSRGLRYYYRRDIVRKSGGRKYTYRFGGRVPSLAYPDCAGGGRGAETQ
# In short: as §1
# ELF3 = biological target: T11, ELF3 (Homo sapiens, UniProt P78545 1-371); conditions: protein: recombinant; tags: N-terminal GST; dsDNA, one strand shown
# T11 sequence: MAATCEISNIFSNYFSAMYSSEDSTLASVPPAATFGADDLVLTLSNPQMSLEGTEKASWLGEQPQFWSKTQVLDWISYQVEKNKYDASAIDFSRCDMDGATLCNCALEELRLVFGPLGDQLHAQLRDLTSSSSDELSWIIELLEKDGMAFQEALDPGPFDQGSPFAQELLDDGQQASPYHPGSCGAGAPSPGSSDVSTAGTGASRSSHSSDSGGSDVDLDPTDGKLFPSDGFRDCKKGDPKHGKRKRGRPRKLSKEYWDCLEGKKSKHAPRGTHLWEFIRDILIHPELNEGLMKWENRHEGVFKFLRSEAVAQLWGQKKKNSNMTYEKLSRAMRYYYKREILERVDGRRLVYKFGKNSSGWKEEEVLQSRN
# In short: as §1
# CRX = CRX (Homo sapiens, UniProt O43186 1-299); conditions: protein: recombinant; tags: N-terminal GST; dsDNA, one strand shown
# In short: as §1
# ETV1 = ETV1 (Homo sapiens, UniProt P50549 1-477); conditions: protein: recombinant; tags: N-terminal GST; dsDNA, one strand shown
# In short: as §1
# HSF1, sequence (Q00613 whole entry): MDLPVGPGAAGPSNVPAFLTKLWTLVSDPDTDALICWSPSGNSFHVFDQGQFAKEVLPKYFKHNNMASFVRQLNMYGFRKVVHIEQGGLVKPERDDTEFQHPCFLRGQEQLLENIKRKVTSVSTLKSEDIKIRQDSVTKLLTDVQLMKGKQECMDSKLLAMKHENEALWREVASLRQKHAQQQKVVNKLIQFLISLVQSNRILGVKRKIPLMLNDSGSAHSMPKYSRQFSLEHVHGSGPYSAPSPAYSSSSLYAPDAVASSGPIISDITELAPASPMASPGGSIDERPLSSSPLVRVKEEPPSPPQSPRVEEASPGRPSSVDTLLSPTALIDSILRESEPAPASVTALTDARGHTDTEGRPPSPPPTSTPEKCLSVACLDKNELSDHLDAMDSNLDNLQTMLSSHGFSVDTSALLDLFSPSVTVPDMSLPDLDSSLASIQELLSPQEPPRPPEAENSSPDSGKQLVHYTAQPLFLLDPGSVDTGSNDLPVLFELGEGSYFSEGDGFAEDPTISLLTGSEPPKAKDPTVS
# SPIB, sequence (Q01892 whole entry): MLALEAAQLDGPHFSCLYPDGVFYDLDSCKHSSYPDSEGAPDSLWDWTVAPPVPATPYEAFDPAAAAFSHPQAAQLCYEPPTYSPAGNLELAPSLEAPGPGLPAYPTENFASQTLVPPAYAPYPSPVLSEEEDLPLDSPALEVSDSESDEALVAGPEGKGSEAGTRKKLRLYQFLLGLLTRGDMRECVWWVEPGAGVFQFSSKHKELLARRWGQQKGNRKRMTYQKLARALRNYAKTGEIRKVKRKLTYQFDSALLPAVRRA
# CRX, sequence (O43186 whole entry): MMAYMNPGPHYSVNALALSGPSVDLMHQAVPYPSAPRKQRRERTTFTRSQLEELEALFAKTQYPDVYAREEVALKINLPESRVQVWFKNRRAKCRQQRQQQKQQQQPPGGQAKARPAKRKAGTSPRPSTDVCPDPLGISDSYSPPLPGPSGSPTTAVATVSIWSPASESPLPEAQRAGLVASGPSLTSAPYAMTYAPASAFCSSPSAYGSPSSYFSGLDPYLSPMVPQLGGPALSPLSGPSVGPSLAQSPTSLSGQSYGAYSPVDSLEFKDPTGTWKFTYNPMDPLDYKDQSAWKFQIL
# ETV5, sequence (P41161 whole entry): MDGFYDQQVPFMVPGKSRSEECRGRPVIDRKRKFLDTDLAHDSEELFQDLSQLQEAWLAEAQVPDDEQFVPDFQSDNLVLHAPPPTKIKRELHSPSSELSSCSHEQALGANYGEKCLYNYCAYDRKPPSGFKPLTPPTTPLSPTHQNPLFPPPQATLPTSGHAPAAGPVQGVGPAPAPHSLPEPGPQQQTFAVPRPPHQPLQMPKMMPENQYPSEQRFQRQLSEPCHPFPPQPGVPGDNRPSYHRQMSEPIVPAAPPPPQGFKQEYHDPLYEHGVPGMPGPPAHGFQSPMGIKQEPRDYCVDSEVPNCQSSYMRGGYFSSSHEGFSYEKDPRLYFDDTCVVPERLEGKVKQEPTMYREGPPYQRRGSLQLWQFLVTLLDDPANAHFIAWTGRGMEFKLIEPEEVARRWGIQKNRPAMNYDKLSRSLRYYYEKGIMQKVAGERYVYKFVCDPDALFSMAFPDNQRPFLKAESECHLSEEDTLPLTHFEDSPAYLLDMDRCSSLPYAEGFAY
# ETV1, sequence (P50549 whole entry): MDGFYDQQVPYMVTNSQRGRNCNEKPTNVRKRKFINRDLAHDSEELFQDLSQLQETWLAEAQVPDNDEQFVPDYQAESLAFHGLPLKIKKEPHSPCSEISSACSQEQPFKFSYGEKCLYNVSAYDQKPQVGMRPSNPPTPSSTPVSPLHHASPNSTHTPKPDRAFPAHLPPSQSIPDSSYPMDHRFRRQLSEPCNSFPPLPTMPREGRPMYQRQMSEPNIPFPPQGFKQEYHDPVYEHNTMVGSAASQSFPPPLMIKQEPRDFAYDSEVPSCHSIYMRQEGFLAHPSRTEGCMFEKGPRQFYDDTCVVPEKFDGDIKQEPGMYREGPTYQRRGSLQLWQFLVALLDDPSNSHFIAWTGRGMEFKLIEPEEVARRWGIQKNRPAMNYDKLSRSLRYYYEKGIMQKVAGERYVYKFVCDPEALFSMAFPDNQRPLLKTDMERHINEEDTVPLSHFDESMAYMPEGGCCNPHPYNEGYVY
# ELF1, sequence (P32519 whole entry): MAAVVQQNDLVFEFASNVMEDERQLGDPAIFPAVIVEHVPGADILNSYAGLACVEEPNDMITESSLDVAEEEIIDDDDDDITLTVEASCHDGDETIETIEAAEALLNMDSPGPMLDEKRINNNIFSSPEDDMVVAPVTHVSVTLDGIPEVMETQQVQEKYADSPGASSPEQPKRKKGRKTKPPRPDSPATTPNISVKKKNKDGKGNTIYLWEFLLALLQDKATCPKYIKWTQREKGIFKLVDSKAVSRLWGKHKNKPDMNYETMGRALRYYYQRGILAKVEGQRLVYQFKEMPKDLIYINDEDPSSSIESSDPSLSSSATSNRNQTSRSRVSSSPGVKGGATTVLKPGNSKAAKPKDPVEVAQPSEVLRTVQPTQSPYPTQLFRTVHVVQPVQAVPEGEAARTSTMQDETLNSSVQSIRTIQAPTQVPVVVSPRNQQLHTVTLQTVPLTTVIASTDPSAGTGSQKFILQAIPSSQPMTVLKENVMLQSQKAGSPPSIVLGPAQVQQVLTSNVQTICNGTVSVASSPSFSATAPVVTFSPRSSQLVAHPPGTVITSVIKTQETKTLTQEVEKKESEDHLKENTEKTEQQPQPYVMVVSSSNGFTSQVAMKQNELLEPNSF
# ELF4, sequence (Q99607 whole entry): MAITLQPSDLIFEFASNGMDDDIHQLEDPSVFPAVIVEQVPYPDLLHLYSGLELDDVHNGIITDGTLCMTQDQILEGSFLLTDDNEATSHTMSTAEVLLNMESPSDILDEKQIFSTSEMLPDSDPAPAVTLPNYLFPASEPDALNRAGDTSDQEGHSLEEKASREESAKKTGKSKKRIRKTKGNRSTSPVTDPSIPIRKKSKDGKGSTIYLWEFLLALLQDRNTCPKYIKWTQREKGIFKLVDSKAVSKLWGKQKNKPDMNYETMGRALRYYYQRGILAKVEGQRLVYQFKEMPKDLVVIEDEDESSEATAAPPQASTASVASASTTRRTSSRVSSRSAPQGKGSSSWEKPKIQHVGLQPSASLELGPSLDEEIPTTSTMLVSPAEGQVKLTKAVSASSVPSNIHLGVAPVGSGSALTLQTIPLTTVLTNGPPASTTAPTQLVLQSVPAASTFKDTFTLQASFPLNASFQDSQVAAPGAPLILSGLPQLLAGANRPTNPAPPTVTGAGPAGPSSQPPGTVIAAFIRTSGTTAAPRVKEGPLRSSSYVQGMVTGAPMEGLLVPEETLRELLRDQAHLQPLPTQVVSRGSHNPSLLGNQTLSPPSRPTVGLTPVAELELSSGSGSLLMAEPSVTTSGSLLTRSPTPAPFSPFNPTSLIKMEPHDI
sequence,measurement,setting,value
GTATTC,binding signal,FLI1,"1.33 fold enrichment (6-mer frequency, TF over GST control)"
same,binding signal,ELK1,"1.17 fold enrichment (6-mer frequency, TF over GST control)"
same,binding signal,GABPA,"1.26 fold enrichment (6-mer frequency, TF over GST control)"
same,binding signal,ERG,"1.19 fold enrichment (6-mer frequency, TF over GST control)"
same,binding signal,ELF1,"1.22 fold enrichment (6-mer frequency, TF over GST control)"
same,binding signal,EHF,"1.27 fold enrichment (6-mer frequency, TF over GST control)"
same,binding signal,SPI1,"1.31 fold enrichment (6-mer frequency, TF over GST control)"
same,binding signal,SPIB,"1.25 fold enrichment (6-mer frequency, TF over GST control)"
same,binding signal,ELK3,"1.3 fold enrichment (6-mer frequency, TF over GST control)"
same,binding signal,FEV,"1.18 fold enrichment (6-mer frequency, TF over GST control)"
same,binding signal,ETV5,"1.32 fold enrichment (6-mer frequency, TF over GST control)"
same,binding signal,HSF1,"1.31 fold enrichment (6-mer frequency, TF over GST control)"
same,binding signal,SPIC,"1.33 fold enrichment (6-mer frequency, TF over GST control)"
same,binding signal,ELF4,"1.27 fold enrichment (6-mer frequency, TF over GST control)"
same,binding signal,ELK4,"1.16 fold enrichment (6-mer frequency, TF over GST control)"
same,binding signal,ETV2,"1.27 fold enrichment (6-mer frequency, TF over GST control)"
same,binding signal,ELF3,"1.31 fold enrichment (6-mer frequency, TF over GST control)"
same,binding signal,CRX,"1.13 fold enrichment (6-mer frequency, TF over GST control)"
same,binding signal,ETV1,"1.22 fold enrichment (6-mer frequency, TF over GST control)"
